# Activity calls are given as the source filed them. The calls were made as follows: active = hit-call score of the fitted dose curve at least 0.9, where 1 is the maximum; inactive = score below 0.9.
# Experiments:
# [1] = read-out: Thrombomodulin, THBD (gene 7056); assay: BSK_CASM3C_Thrombomodulin: BioMAP Diversity Plus: CASM3C Assay for Thrombomodulin Biomarker Activity (AID 2283051); details: primary human coronary artery smooth muscle cells; actives raise or lower the signal;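 also: thrombomodulin protein level measured by ELISA 24 h after dosing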
# [2] = read-out: Tissue Factor, F3 (gene 2152); assay: BSK_CASM3C_TissueFactor: BioMAP Diversity Plus: CASM3C Assay for Tissue Factor Biomarker Activity (AID 2283052); details: primary human coronary artery smooth muscle cells; actives raise or lower the signal;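 also: cell surface tissue factor protein level read by ELISA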
# [3] = read-out: Interferon-gamma inducible Protein 10 (IP10), CXCL10 (gene 3627); assay: BSK_hDFCGF_IP10: BioMAP Diversity Plus: hDFCGF Assay for Interferon-gamma inducible Protein 10 (IP10) Biomarker Activity (AID 2283053); details: primary human foreskin fibroblasts; actives raise or lower the signal
# Outline: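 Primary human foreskin fibroblasts exposed to chemicals for 24 h. IP-10 measured by ELISA; changes fitted bidirectionally against DMSO baseline.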
# [4] = read-out: Urokinase-type plasminogen activator receptor (uPAR), PLAUR (gene 5329); assay: BSK_CASM3C_uPAR: BioMAP Diversity Plus: CASM3C Assay for Urokinase-type plasminogen activator receptor (uPAR) Biomarker Activity (AID 2283054); details: primary human coronary artery smooth muscle cells; actives raise or lower the signal;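 also: cell-surface uPAR protein level quantified by ELISA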
# [5] = read-out: Vascular cell adhesion molecule 1 (VCAM1), VCAM1 (gene 7412); assay: BSK_CASM3C_VCAM1: BioMAP Diversity Plus: CASM3C Assay for Vascular cell adhesion molecule 1 (VCAM1) Biomarker Activity (AID 2283055); details: primary human coronary artery smooth muscle cells; actives raise or lower the signal;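 also: VCAM-1 protein level quantified by ELISA on the cells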
# [6] = read-out: Collagen III, COL3A1 (gene 1281); assay: BSK_hDFCGF_CollagenIII: BioMAP Diversity Plus: hDFCGF Assay for Collagen III Biomarker Activity (AID 2283056); details: primary human foreskin fibroblasts; actives raise or lower the signal
# Outline: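 Human foreskin primary fibroblasts were exposed to test chemicals for 24 h, after which collagen III was quantified by ELISA. Activity was fitted bidirectionally against DMSO as negative control and baseline.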
# [7] = read-out: Epidermal growth factor receptor (EGFR), EGFR (gene 1956); assay: BSK_hDFCGF_EGFR: BioMAP Diversity Plus: hDFCGF Assay for Epidermal growth factor receptor (EGFR) Biomarker Activity (AID 2283057); details: primary human foreskin fibroblasts; actives raise or lower the signal
# Outline: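 Primary human foreskin fibroblasts (hDFCGF system), sampled 24 h after dosing; EGFR quantified by ELISA. Bidirectional fit relative to DMSO baseline; SRB total-protein staining in parallel cultures for cytotoxicity.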
# [8] = read-out: Interleukin-8 (IL8), CXCL8 (gene 3576); assay: BSK_hDFCGF_IL8: BioMAP Diversity Plus: hDFCGF Assay for Interleukin-8 (IL8) Biomarker Activity (AID 2283058); details: primary human foreskin fibroblasts; actives raise or lower the signal
# Outline: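 hDFCGF human dermal fibroblasts; 24 h chemical exposure; IL-8 by ELISA; bidirectional curve fit vs DMSO baseline; gain or loss of signal scored.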
# [9] = BSK_hDFCGF_Proliferation: Cell Proliferation Assessment in the BioMAP Diversity Plus: hDFCGF Assay (AID 2283059); details: primary human foreskin fibroblasts;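 also: curves fitted for both rise and fall of signal versus DMSO baseline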
# Outline: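 Primary human foreskin fibroblasts, sub-confluent; […]; 10% TCA fix, 0.1% SRB stain, A560 total protein. Gain/loss fitted bidirectionally vs DMSO control.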
# [10] = read-out: Macrophage colony-stimulating factor (MCSF), CSF1 (gene 1435); assay: BSK_hDFCGF_MCSF: BioMAP Diversity Plus: hDFCGF Assay for Macrophage colony-stimulating factor (MCSF) Biomarker Activity (AID 2283060); details: primary human foreskin fibroblasts; actives raise or lower the signal
# Outline: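 Human foreskin primary fibroblasts were treated with test chemical for 24 h, and M-CSF was then measured by ELISA. Data were fitted bidirectionally against DMSO as the negative control and activity baseline.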
# [11] = BSK_hDFCGF_SRB: Viability Assessment in the BioMAP Diversity Plus: hDFCGF Assay (AID 2283061); details: primary human foreskin fibroblasts;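 also: cells exposed to compound for 24 h before the read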
# Outline: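 Human foreskin primary fibroblasts were treated with compound and assessed 24 h after dosing. Total protein was measured by sulforhodamine B staining (0.1% SRB after 10% TCA fixation, 560 nm read) as a cytotoxicity marker, with bidirectional fitting against DMSO baseline.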
# [12] = read-out: TIMP metallopeptidase inhibitor 1 (TIMP1), TIMP1 (gene 7076); assay: BSK_hDFCGF_TIMP1: BioMAP Diversity Plus: hDFCGF Assay for TIMP metallopeptidase inhibitor 1 (TIMP1) Biomarker Activity (AID 2283062); details: primary human foreskin fibroblasts; actives raise or lower the signal
# Outline: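 Primary human foreskin fibroblasts in the hDFCGF system were dosed with compound for 24 h, then TIMP-1 was measured by ELISA. Activity was fitted bidirectionally relative to DMSO control; parallel SRB staining assessed cytotoxicity.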
# [13] = read-out: Monokine induced gamma interferon (MIG), CXCL9 (gene 4283); assay: BSK_hDFCGF_MIG: BioMAP Diversity Plus: hDFCGF Assay for Monokine induced gamma interferon (MIG) Biomarker Activity (AID 2283063); details: primary human foreskin fibroblasts; actives raise or lower the signal
# Outline: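 ELISA read-out of MIG from primary human dermal fibroblasts 24 h post-dosing. Gain or loss of signal fitted bidirectionally, DMSO as baseline.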
# [14] = read-out: Matrix Metallopeptidase 1 (MMP1), MMP1 (gene 4312); assay: BSK_hDFCGF_MMP1: BioMAP Diversity Plus: hDFCGF Assay for Matrix Metallopeptidase 1 (MMP1) Biomarker Activity (AID 2283064); details: primary human foreskin fibroblasts; actives raise or lower the signal
# Outline: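 Primary human foreskin fibroblasts exposed to chemicals for 24 h; MMP1 measured by ELISA. Cytotoxicity tracked by SRB staining in parallel cultures; bidirectional fit relative to DMSO.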
# [15] = read-out: Vascular cell adhesion molecule 1 (VCAM1), VCAM1 (gene 7412); assay: BSK_hDFCGF_VCAM1: BioMAP Diversity Plus: hDFCGF Assay for Vascular cell adhesion molecule 1 (VCAM1) Biomarker Activity (AID 2283065); details: primary human foreskin fibroblasts; actives raise or lower the signal;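 as to AC50: VCAM-1 protein level quantified by ELISA after 24 h chemical exposure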
# Outline: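 Primary human foreskin fibroblasts (hDFCGF system) were dosed with chemical and VCAM-1 was measured by ELISA 24 h later. Bidirectional curve fitting used DMSO as negative control and activity baseline.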
# [16] = read-out: Plasminogen activator inhibitor-1 (PAI1), SERPINE1 (gene 5054); assay: BSK_hDFCGF_PAI1: BioMAP Diversity Plus: hDFCGF Assay for Plasminogen activator inhibitor-1 (PAI1) Biomarker Activity (AID 2283066); details: primary human foreskin fibroblasts; actives raise or lower the signal
# Outline: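 Human foreskin fibroblast primary cells, 24 h chemical exposure; PAI-1 measured by ELISA. Bidirectional fitting relative to DMSO; parallel cultures stained with SRB for total protein to flag overt cytotoxicity.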
# [17] = read-out: Intercellular Adhesion Molecule 1 (ICAM1), ICAM1 (gene 3383); assay: BSK_KF3CT_ICAM1: BioMAP Diversity Plus: KF3CT Assay for Intercellular Adhesion Molecule 1 (ICAM1) Biomarker Activity (AID 2283067); details: primary human keratinocytes with fibroblasts; actives raise or lower the signal
# Outline: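 Human keratinocyte plus foreskin fibroblast primary co-culture was exposed to chemical for 24 h. ICAM-1 was then quantified by ELISA, and the data were fit bidirectionally against DMSO as the negative control and baseline.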
# [18] = read-out: Interferon-gamma inducible Protein 10 (IP10), CXCL10 (gene 3627); assay: BSK_KF3CT_IP10: BioMAP Diversity Plus: KF3CT Assay for Interferon-gamma inducible Protein 10 (IP10) Biomarker Activity (AID 2283068); details: primary human keratinocytes with fibroblasts; actives raise or lower the signal
# Outline: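 In a primary skin co-culture of keratinocytes and fibroblasts, IP-10 is quantified by ELISA at 24 h after dosing. SRB staining of parallel wells monitors overt toxicity. Curves are fitted both directions against DMSO.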
# [19] = BSK_KF3CT_SRB: Viability Assessment in the BioMAP Diversity Plus: KF3CT Assay (AID 2283069); details: primary human keratinocytes with fibroblasts;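 also: fitted for both signal gain and loss against DMSO baseline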
# Outline: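 Human keratinocyte and foreskin fibroblast co-culture exposed to chemical for 24 h. Total protein measured in parallel cultures by 0.1% sulforhodamine B staining after 10% TCA fixation, read at 560 nm; bidirectional fit relative to DMSO.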
# [20] = read-out: Interleukin-1 alpha (IL1a), IL1A (gene 3552); assay: BSK_KF3CT_IL1a: BioMAP Diversity Plus: KF3CT Assay for Interleukin-1 alpha (IL1a) Biomarker Activity (AID 2283070); details: primary human keratinocytes with fibroblasts; actives raise or lower the signal
# Outline: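 Primary human keratinocyte plus foreskin fibroblast co-culture, dosed and measured at 24 h in 96-well plates. IL-1a level quantified by ELISA; bidirectional fit relative to DMSO.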
smiles,measurement,setting,value
COC(=O)N(C(=O)N1CO[C@@]2(C(=O)OC)Cc3cc(Cl)ccc3C2=N1)c1ccc(OC(F)(F)F)cc1,outcome,[1],inactive
same,outcome,[2],inactive
same,AC50,[3],13.5 µM (active)
same,outcome,[4],inactive
same,outcome,[5],inactive
same,outcome,[6],inactive
same,outcome,[7],inactive
same,outcome,[8],inactive
same,AC50,[9],7.63 µM (active)
same,outcome,[10],inactive
same,AC50,[11],3.65 µM (active)
same,outcome,[12],inactive
same,outcome,[13],inactive
same,outcome,[14],inactive
same,outcome,[15],inactive
same,AC50,[16],5.54 µM (active)
same,outcome,[17],inactive
same,AC50,[18],13.3 µM (active)
same,outcome,[19],inactive
same,outcome,[20],inactive
CO/N=C(/C1=NOCCO1)c1ccccc1Oc1ncnc(Oc2ccccc2Cl)c1F,outcome,[1],inactive
same,outcome,[2],inactive
same,outcome,[3],inactive
same,outcome,[4],inactive
same,outcome,[5],inactive
same,outcome,[6],inactive
same,outcome,[7],inactive
same,outcome,[8],inactive
same,AC50,[9],26.7 µM (active)
same,outcome,[10],inactive
same,outcome,[11],inactive
same,AC50,[12],8.26 µM (active)
same,outcome,[13],inactive
same,outcome,[14],inactive
same,outcome,[15],inactive
same,outcome,[16],inactive
same,outcome,[17],inactive
same,AC50,[18],7.33 µM (active)
same,outcome,[19],inactive
same,AC50,[20],20 µM (active)
CCN(CC)C(=O)C(C)Oc1cccc2ccccc12 (stereo not drawn),AC50,[1],0.148 µM (active)
same,outcome,[2],inactive
same,AC50,[3],3.97 µM (active)
same,outcome,[4],inactive
same,outcome,[5],inactive
same,AC50,[6],0.148 µM (active)
same,outcome,[7],inactive
same,outcome,[8],inactive
same,outcome,[9],inactive
same,outcome,[10],inactive
same,outcome,[11],inactive
same,outcome,[12],inactive
same,outcome,[13],inactive
same,outcome,[14],inactive
same,outcome,[16],inactive
same,outcome,[17],inactive
same,outcome,[18],inactive
same,outcome,[19],inactive
same,outcome,[20],inactive
CCN(CC)c1nc(C)cc(OP(=S)(OC)OC)n1,AC50,[1],20 µM (active)
same,outcome,[2],inactive
same,AC50,[3],20 µM (active)
same,outcome,[4],inactive
same,outcome,[5],inactive
same,outcome,[6],inactive
same,outcome,[7],inactive
same,outcome,[8],inactive
same,AC50,[9],20 µM (active)
same,AC50,[10],14.6 µM (active)
same,outcome,[11],inactive
same,outcome,[12],inactive
same,AC50,[14],4.09 µM (active)
same,AC50,[15],27 µM (active)
same,AC50,[16],11.3 µM (active)
same,outcome,[17],inactive
same,outcome,[18],inactive
same,outcome,[19],inactive
same,outcome,[20],inactive
CCOc1nc(C(Cl)(Cl)Cl)ns1,outcome,[1],inactive
same,outcome,[2],inactive
same,outcome,[3],inactive
same,outcome,[4],inactive
same,outcome,[5],inactive
same,outcome,[6],inactive
same,outcome,[7],inactive
same,outcome,[8],inactive
same,outcome,[9],inactive
same,outcome,[10],inactive
same,outcome,[11],inactive
same,outcome,[12],inactive
same,outcome,[13],inactive
same,outcome,[14],inactive
same,outcome,[15],inactive
same,outcome,[16],inactive
same,outcome,[17],inactive
same,outcome,[18],inactive
same,outcome,[19],inactive
same,outcome,[20],inactive
CS(=O)(=O)c1cc(C(F)(F)F)ccc1C(=O)c1cnoc1C1CC1,outcome,[1],inactive
same,outcome,[2],inactive
same,outcome,[3],inactive
same,outcome,[4],inactive
same,outcome,[5],inactive
same,outcome,[6],inactive
same,outcome,[7],inactive
same,outcome,[8],inactive
same,outcome,[9],inactive
same,outcome,[10],inactive
same,outcome,[11],inactive
same,outcome,[12],inactive
same,outcome,[13],inactive
same,outcome,[14],inactive
same,outcome,[15],inactive
same,outcome,[16],inactive
same,outcome,[17],inactive
same,outcome,[18],inactive
same,outcome,[19],inactive
same,outcome,[20],inactive
Nc1c(Cl)c(Cl)nc(C(=O)O)c1Cl,outcome,[1],inactive
same,outcome,[2],inactive
same,outcome,[3],inactive
same,outcome,[4],inactive
same,outcome,[5],inactive
same,outcome,[6],inactive
same,outcome,[7],inactive
same,outcome,[8],inactive
same,outcome,[9],inactive
same,outcome,[10],inactive
same,outcome,[11],inactive
same,outcome,[12],inactive
same,outcome,[13],inactive
same,outcome,[14],inactive
same,outcome,[15],inactive
same,outcome,[16],inactive
same,outcome,[17],inactive
same,outcome,[18],inactive
same,outcome,[19],inactive
same,outcome,[20],inactive

# Source: PubChem BioAssay (EPA / NIEHS)
